Screen size: about 2,500 compounds; about 1,100 (44%) were called active. So high a share suggests a set chosen from earlier hits. Some of the results follow. Unmarked numbers belong to inactive results.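 How the source made its calls: active means inhibition above 50% at 4 µM in the single-point screen; inactive means inhibition of 50% or less.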

This test in a line: TNF-a-driven NF-kB reporter inhibitors, primary screen, selectivity assay for NOD1/NOD2 signaling inhibitor project, cell-based, HEK293T NF-kB-Luc, luminescence (AID 1852). As to conditions: TNF-a induced, 14 h, at 4 µM, active compounds read high.
Turning to `COc1cc(/C=C2/CCc3ccccc3C2=O)cc(OC)c1OC`, the inhibition was -23.8%.
The result for `CCCCN(C)S(=O)(=O)c1ccc(C(=O)Nc2nnc(-c3cccs3)o2)cc1` reads 55.8% (active).
The result for `COc1ccc(-c2cn[nH]c2-c2ccc(OC)cc2)cc1` reads 63.6% (active); that for `COc1cccc(OCCOc2ccc(/C=C3\C(=N)N4N=C(S(C)(=O)=O)SC4=NC3=O)cc2OC)c1`, -57.6%; that for `COc1cccc(C(=O)/C=C/c2ccc(OCC#N)c(OC)c2)c1`, -58.9%.
As to `Cc1ccnn1CCC(=O)N1CCCC(Nc2ccc(F)c(F)c2)C1` (stereo not given), the inhibition is 21.6%.
In the case of `CC[C@@]1(O)C(=O)OCc2c1cc1n(c2=O)Cc2cc3c(N)cccc3nc2-1` it was 88.3% (active); in that of `Cc1ccc2nc(-c3ccc4c(c3)OCCO4)cn2c1`, 51.3% (active).
The result for `CCN(CC)c1nc(N2CCOCC2)nc2ccccc12` reads 2%; that for `COC(=O)c1ccc2c(c1)C(C)(C)C(/C=C/c1ccccc1O)=[N+]2C`, -7.6%; that for `O=S(=O)(/C(=C/c1ccc(C(F)(F)F)cc1)c1nc2ccccc2[nH]1)c1ccccc1`, 72.8% (active).
With `COc1ccc(CCN2C(=S)N(c3ccc(Cl)cc3)C(=O)C2CC(N)=O)cc1OC` (stereo not given), the inhibition was 17.3%.
Take `CCc1nnc(NC(=O)c2ccc(Cl)c(S(=O)(=O)N3CCc4ccccc4C3)c2)s1`: the inhibition is 31.8%.
In the case of `CCOc1ccccc1CNC(=O)Cn1nc(C)c2c(C)n(-c3ccc(C)cc3)nc2c1=O` it was 55% (active); in that of `CCn1c(SCc2nc3scc(-c4ccccc4)c3c(=O)[nH]2)nnc1-c1cccs1`, 1.6%; in that of `COc1ccc(OC)c(CCNC(=O)c2ccc3c(=O)[nH]c4c(C(=O)NC(C)C)sc(=S)n4c3c2)c1`, 35.7%.
The result for `CCCCCCCCC[n+]1cccc2c3ccccc3ccc21` reads 83.9% (active); that for `COc1ccccc1NC(=O)C1CCCN(S(=O)(=O)c2ccc3c(c2)CC(C)N3C(C)=O)C1` (stereo not given), 47.2%.
With `COc1ccc(Cc2nc3ccc(C(=O)N4CCN(C)C(C)C4)cc3o2)cc1OC` (stereo not given), the inhibition was 45.4%.
The result for `COc1ccc(/C=C2\CN(Cc3ccccc3)C/C(=C\c3ccc(OC)c(O)c3)C2=O)cc1O` reads 77.4% (active); that for `O=S1(=O)Nc2c(ccc3cccnc23)-c2ccccc21`, 104% (active).
For the compound `Cc1ccc(S(=O)(=O)NC(C(=O)N2CCOCCOCCOCC2)C(C)C)cc1` (stereo not given), the inhibition is 15.4%.
On to `O=C(NC(NC(=S)Nc1ccccc1Cl)C(Cl)(Cl)Cl)c1cccc(Cl)c1` (stereo not given), for which the inhibition is -7%.
In the case of `CN(C)S(=O)(=O)c1ccc(-c2csc(N/N=C/c3ccco3)n2)cc1`, the inhibition is 99.8% (active).
In the case of `C/C(=N\NC(=O)c1nnn(-c2nonc2N)c1-c1ccccc1)c1ccccc1O` it was 93.1% (active).

For the origin of these results see PubChem BioAssay AID1852 (Sanford-Burnham Center for Chemical Genomics, 2009).
